KCNQ2 pot = enhances the rat KCNQ2 potassium channel; O88943; CHO-K1 KCNQ2, FluxOR thallium flux fluorescence; hits give high values; B-score at 10 µM; hit rate 0.54% among 310,000; AID 2239;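 active = fluorescence ratio B-score at least 3 SD of library B-scores, with initial fluorescence B-score within 3 of them, cut at about 5.3 in these data; same plate scores as AID 2156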;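 also: B-score of peak minus minimum over baseline fluorescence ratio after K+ and Tl+ stimulus; positive B-score means potentiation of KCNQ2 with more thallium influx and brighter signal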
KCNQ2 inh = KCNQ2 (rat) channel inhibition; AID 2156; B-score at 10 µM; CHO-K1 KCNQ2, FluxOR thallium flux, 20 min; hits give low values; hit rate 1.1% among 310,000; O88943;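 active = fluorescence ratio B-score at most minus 3 library SDs, with starting brightness B-score within 2 library SDs, cut at about -5.5 in these data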
KCNQ2 inh conf = rat KCNQ2 channel inhibition, confirmatory screen; hit rate 57% among 1,000; AID 493025; shares compounds with KCNQ2 inh; KCNQ2-expressing cells, thallium flux; hits give low values; activity change, negative = inhibition, % at 10 µM;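 also: 0% = vehicle wells and values are ratio percent relative to vehicle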
KCNQ1 spec = KCNQ2 inhibitor that also affects human KCNQ1 channel. activity change, negative = inhibition, % at 10 µM. AID 493026. hit rate 15% among 1,000. shares compounds with KCNQ2 inh. KCNQ1-expressing cells, FluxOR thallium flux fluorescence; hits give low values;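 active = activity change at least 3 SD of negative controls below their mean in both duplicate wells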;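 also: CHO cells stably transfected with KCNQ1 and depolarized by potassium stimulus; peak minus minimum fluorescence over baseline after thallium addition; 0% = vehicle negative control and -100% = blank without thallium stimulus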
Target sequence (P51787 whole entry, looked up): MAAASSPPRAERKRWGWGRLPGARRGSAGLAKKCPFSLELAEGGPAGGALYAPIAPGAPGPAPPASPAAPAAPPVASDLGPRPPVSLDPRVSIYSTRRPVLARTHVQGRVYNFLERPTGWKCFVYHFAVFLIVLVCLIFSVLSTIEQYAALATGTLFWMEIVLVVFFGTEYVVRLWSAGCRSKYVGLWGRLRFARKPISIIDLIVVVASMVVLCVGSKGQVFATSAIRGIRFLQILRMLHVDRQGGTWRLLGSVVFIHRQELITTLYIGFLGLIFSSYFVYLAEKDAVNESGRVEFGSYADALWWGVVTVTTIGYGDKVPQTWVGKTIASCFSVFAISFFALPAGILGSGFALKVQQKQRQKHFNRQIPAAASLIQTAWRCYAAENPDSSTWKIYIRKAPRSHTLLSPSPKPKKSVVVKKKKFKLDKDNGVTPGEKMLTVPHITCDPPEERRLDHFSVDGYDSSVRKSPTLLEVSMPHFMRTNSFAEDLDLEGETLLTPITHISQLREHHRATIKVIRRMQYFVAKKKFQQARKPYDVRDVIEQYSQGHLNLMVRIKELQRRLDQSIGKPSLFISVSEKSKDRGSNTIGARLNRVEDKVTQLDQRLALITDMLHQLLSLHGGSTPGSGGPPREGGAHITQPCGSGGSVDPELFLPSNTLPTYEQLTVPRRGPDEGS
CHO parental ctr = counter-screen for KCNQ2 inhibitors: effect in parental CHO cells; shares compounds with KCNQ2 inh; thallium flux counter-screen; hits give low values; activity change, % at 10 µM; hit rate 14% among 1,000; AID 493029;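 also: 0% = vehicle negative controls with stimulus buffer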
KCNQ2 inh confirm = confirmation of rat KCNQ2 potassium channel inhibitors; shares compounds with KCNQ2 inh; KCNQ2-expressing cells, automated patch clamp current; calls only at 10 µM; hit rate 49% among 550; AID 588531
* = called active by the depositor; i = inactive; nt = no result given; + = active, no number. The list is not random: actives were taken first. Their share in the collection is about 1.6%. Unless noted, no rule for the calls is given here.

SMILES	KCNQ2 pot	KCNQ2 inh	KCNQ2 inh conf	KCNQ1 spec	CHO parental ctr	others
COc1ccc(Br)cc1CN(C)C(=O)c1ccccc1OCc1c(C)noc1C	-8.57	-8.57*	i	i	i
COc1ccc(C=O)cc1COc1ccccc1F	nt	i	nt	nt	nt
COc1cc(C(=O)NCC(c2ccco2)N2CCc3ccccc32)cc(OC)c1OC (configuration not stated)	nt	i	nt	nt	nt
Cc1cc(Cl)ccc1OC(C)C(=O)NCCCCc1ccccc1 (configuration not stated)	-7.29	-7.29*	-31.5%*	i	i	KCNQ2 inh confirm=+
CCCC[C@@H]1C[C@H]1[C@@H](NC(=O)c1ccco1)c1ccccc1C(F)(F)F	nt	i	nt	nt	nt
O=C(Nc1ccncc1)c1cc(-c2cccc(Br)c2)nc2ccccc12	0.09	i	nt	nt	nt
CC1C(=O)N2CCCc3cc(NC(=O)CC(C)(C)C)cc1c32 (configuration not stated)	1.81	i	nt	nt	nt
Cn1cc(S(=O)(=O)N2CCN(c3cccc(C(F)(F)F)c3)CC2)c(=O)n(C)c1=O	nt	i	nt	nt	nt
CCN1CCN(S(=O)(=O)c2ccc(Cl)c(C(=O)Nc3cc(Cl)ccc3N3CCOCC3)c2)CC1	-6.72	-6.72*	i	i	i
COc1ccc(CN(CCC(c2ccccc2)c2ccco2)C(=O)c2ccco2)cc1 (configuration not stated)	-6.72	-6.72*	-38.0%*	-43.0%*	-35.5%*	KCNQ2 inh confirm=i
COc1ccc(-c2cc(C(=O)N3CCOCC3)c3cc(C)ccc3n2)cc1	-7.23	-7.23*	-31.0%*	i	i	KCNQ2 inh confirm=+
Cc1nnc(SCC(=O)NC2CCCC2)n1C(C)C	nt	i	nt	nt	nt
COc1ccc2oc(C(=O)Nc3nc(-c4ccccn4)cs3)c(C)c2c1	nt	i	nt	nt	nt
Cc1ccc2nc(-c3ccccc3)cc(C(=O)N3CCc4ccccc4C3)c2c1	-8.32	-8.32*	i	i	i
COc1ccc(CN(C(=O)c2ccco2)c2ccc(C)c(C)c2)cc1	-6.66	-6.66*	i	i	i
C=CC[C@]12C=C(OC)C(=O)C=C1O[C@@H](c1ccc3c(c1)OCO3)[C@H]2C	nt	i	nt	nt	nt
CCc1sc(C(=O)Nc2ccccc2N2CCOCC2)cc1C	-7.34	-7.34*	-18.0%*	i	i
CCS(=O)(=O)N1CCC(C(=O)c2ccc(Cl)cc2)CC1	nt	i	nt	nt	nt
CC(C)(C)OC(=O)N1CCC[C@H]1c1nnc(SCc2ccccc2)o1	nt	i	nt	nt	nt
O=C(CSc1nncs1)N1c2ccccc2Sc2ccccc21	1.02	i	nt	nt	nt
CCOc1ccccc1Nc1nc2ccccc2n1C(C)C	0.7	i	nt	nt	nt
CN1/C(=C\C(=O)Nc2ccc(Cl)cc2)C(C)(C)c2ccccc21	-8.06	-8.06*	-27.0%*	i	i	KCNQ2 inh confirm=i
Cc1ccc(O)c(C(=O)c2cnc3c(c2)COc2ccc(C)cc2-3)c1	-6.81	-6.81*	i	i	i
COc1ccc(CN2C(=O)c3cccc4cccc2c34)cc1F	nt	i	nt	nt	nt
CC(C)Nc1ccc(Nc2ccnc3cc4ccccc4cc23)cc1	nt	i	nt	nt	nt
SMILES	KCNQ2 pot	KCNQ2 inh	KCNQ2 inh conf	KCNQ1 spec	CHO parental ctr	others
O=C(c1cn(-c2ccccc2)nc1-c1cccs1)N(CCO)Cc1ccccc1	-7.53	-7.53*	i	i	i
COc1ccc(Cl)cc1NC(=O)C(C)N(C)Cc1cccc(Cl)c1Cl (configuration not stated)	-7.27	-7.27*	i	i	i
CCn1cc(Cl)c(C(=O)Nc2ccccc2C(N)=O)n1	nt	i	nt	nt	nt
O=C(O)Cc1coc2ccc3ccccc3c12	0.01	i	nt	nt	nt
O=C(CN1CCCc2ccccc21)NCCc1ccc(Cl)cc1	-10.5	-10.5*	-34.5%*	i	i	KCNQ2 inh confirm=+
CC(C)c1ccc(C(=O)N/N=C/c2cccc(Cl)c2Cl)cc1	-9.53	-9.53*	i	i	i
CCN(CC)c1cc(CS(=O)c2ccccc2)nc(-c2ccccc2)n1 (configuration not stated)	nt	i	nt	nt	nt
Cc1ccc(CN2CCN(/N=C/c3ccc(C(F)(F)F)cc3)CC2)c(C)c1	nt	i	nt	nt	nt
O=C(CCN1CCOCC1)c1ccccc1	-9.89	-9.89*	i	i	i
COc1ccc(C2c3c(oc4ccccc4c3=O)C(=O)N2CCCN2CCOCC2)cc1 (configuration not stated)	nt	i	nt	nt	nt
COc1ccc(C)cc1NC(=O)C1CCN(S(C)(=O)=O)CC1	nt	i	nt	nt	nt
CCN(CC)S(=O)(=O)c1cccc(NC(=O)COC(=O)C2COc3ccccc3O2)c1 (configuration not stated)	nt	i	nt	nt	nt
Cc1cc(C)c2nc(-c3cccc(Cl)c3)c(C)c(C(=O)N3CCOCC3)c2c1	-8.75	-8.75*	-28.0%*	i	i	KCNQ2 inh confirm=+
O=C(Nc1ccc(F)cc1)c1sccc1SCc1cccc(C(F)(F)F)c1	nt	i	nt	nt	nt
Cc1ccc(N2CCN(C(=O)C3CCC(=O)N(Cc4ccc(Cl)cc4)C3)CC2)c(C)c1 (configuration not stated)	nt	i	nt	nt	nt
CCOC(=O)c1ccc(N(C(=O)CNC(=O)c2ccco2)C(C(=O)NCC2CCCO2)c2ccc(OC)c(OC)c2)cc1 (configuration not stated)	0.01	i	nt	nt	nt
O=c1[nH]c(COc2ccccc2)nc2ccccc12	nt	i	nt	nt	nt
CCCOC(=O)C(C)n1cnc2scc(-c3ccc(C)cc3)c2c1=O (configuration not stated)	nt	i	nt	nt	nt
CCN(CC)S(=O)(=O)c1ccc(N2CCOCC2)c(NC(=O)COc2ccccc2)c1	-6.78	-6.78*	-31.0%*	i	i	KCNQ2 inh confirm=+
CC1CCCCC1NCC#CCOc1ccc(Cl)cc1 (configuration not stated)	nt	i	nt	nt	nt
Cc1ccc(-c2csc(N3C(=N)SCC3=O)n2)cc1	0.11	i	nt	nt	nt
CCC(C(=O)Nc1ccccc1N1CCCC1)c1ccccc1 (configuration not stated)	-7.23	-7.23*	-35.5%*	i	i	KCNQ2 inh confirm=+
Cc1ccc(N=Nc2c(N)[nH]n3c(=O)cc(-c4ccccc4)nc23)cc1	4.35	i	nt	nt	nt
CCN(C(=O)COC(=O)CCc1c[nH]c2ccccc12)c1c(N)n(Cc2ccccc2)c(=O)[nH]c1=O	1.7	i	nt	nt	nt
Cc1c(NC(=O)C(C)OC(=O)c2ccc(Br)o2)c(=O)n(-c2ccccc2)n1C (configuration not stated)	0.38	i	nt	nt	nt
SMILES	KCNQ2 pot	KCNQ2 inh	KCNQ2 inh conf	KCNQ1 spec	CHO parental ctr	others
CCOc1ccc2[nH]c(SCC(=O)OC)c([N+](=O)[O-])c2c1	nt	i	nt	nt	nt
O=C(NCC(c1ccco1)N1CCc2ccccc2C1)c1ccc(Cl)cc1 (configuration not stated)	-10.2	-10.2*	-31.0%*	-30.0%*	-22.0%*	KCNQ2 inh confirm=+
C(=N\NC(=Nc1ccccc1)c1ccccn1)/c1ccccn1	nt	i	nt	nt	nt
COc1ccc(CN2CC(=O)N(c3cc(Cl)ccc3OC)C2=S)cc1OC	nt	i	nt	nt	nt
O=C(CCNS(=O)(=O)c1ccccc1F)N1CCN(S(=O)(=O)c2cccc(F)c2)CC1	nt	i	nt	nt	nt
COc1cc2c(cc1OC)C(C)N(C(=O)c1cc3c(s1)-c1c(C)cccc1OC3)CC2 (configuration not stated)	-6.68	-6.68*	-36.5%*	i	i	KCNQ2 inh confirm=+

High-throughput results (PubChem BioAssay)
